C-LANA FP: inhibitors of KSHV C-LANA binding to DNA, primary screen, biochemical, fluorescence polarization, FAM-LBS DNA, MBP-C-LANA, single point | Kaposi's sarcoma herpesvirus LANA C-terminal domain (residues 932-1162) DNA binding | inhibition, % at 9 µM | 340,000 tested, 0.078% active;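 active = highest replicate inhibition at or above 60% at 9 µM, even if other replicates fall short; inactive = all replicates below 60% inhibition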;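 also: 0% = neutral control wells and 100% = 4 µM acridine orange control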
Keap1-Nrf2 PPI: Keap1-Nrf2 protein-protein interaction inhibitors, primary screen, biochemical, fluorescence polarization, single point; Kelch-like ECH-associated protein 1 (Homo sapiens), Q14145; Keap1 Kelch-Nrf2 peptide fluorescence polarization, 1536-well; inhibition, % at 9.4 µM; 340,000 tested, 0.15% active; AID 504523, 2011; in the data active = inhibition above about 12%; inconclusive = no clear call, values can overlap the other calls; inactive = below about 7.3%;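 also: human Keap1 Kelch domain with fluorescein labeled Nrf2 9mer peptide probe; 0% = neutral control wells and 100% = peptide positive control; higher means more block of Keap1 binding to Nrf2 peptide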
Target sequence (Q14145 whole entry, looked up, the tested form may be a part): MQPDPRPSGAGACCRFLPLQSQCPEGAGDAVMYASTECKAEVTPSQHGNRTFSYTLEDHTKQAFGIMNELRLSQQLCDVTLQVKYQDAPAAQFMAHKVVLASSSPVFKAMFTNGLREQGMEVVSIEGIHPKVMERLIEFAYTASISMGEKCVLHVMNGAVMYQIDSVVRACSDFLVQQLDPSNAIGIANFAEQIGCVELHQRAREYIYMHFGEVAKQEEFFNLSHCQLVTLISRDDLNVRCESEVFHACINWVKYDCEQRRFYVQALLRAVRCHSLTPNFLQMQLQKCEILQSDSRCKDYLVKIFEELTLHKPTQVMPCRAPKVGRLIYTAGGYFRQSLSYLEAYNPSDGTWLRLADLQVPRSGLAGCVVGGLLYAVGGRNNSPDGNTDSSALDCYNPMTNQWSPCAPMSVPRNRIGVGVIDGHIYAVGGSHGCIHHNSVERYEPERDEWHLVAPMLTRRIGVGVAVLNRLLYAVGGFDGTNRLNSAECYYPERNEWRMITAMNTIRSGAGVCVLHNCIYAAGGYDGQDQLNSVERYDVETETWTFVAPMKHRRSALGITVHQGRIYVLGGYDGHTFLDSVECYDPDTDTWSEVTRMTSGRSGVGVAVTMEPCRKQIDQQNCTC
Bcl-xL primary: inhibitors of human Bcl-xL, primary screen, biochemical, fluorescence polarization, HTS | Bcl-2-like protein 1 (Homo sapiens), Q07817 | GST-Bcl-xL / FITC-Bim BH3 peptide fluorescence polarization | inhibition, % at 10.9 µM | 320,000 tested, 0.7% active | AID 2129, 2009;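 active = inhibition above the mean of all tested compounds plus 3 SD, cutoff set per campaign, cut at about 30% in these data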;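 also: 0% = DMSO wells and 100% = unlabeled Bim-BH3 peptide competitor; inhibitors lower millipolarization by displacing the labeled peptide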
MEX-5 binding: MEX-5 zinc finger RNA-binding disruptors – biochemical, C. elegans, fluorescence polarization, MLPCN library, primary screen; Zinc finger protein mex-5 (Caenorhabditis elegans), Q9XUB2; MEX-5/FITC-TCR2 RNA binding; stronger effect = lower value; activity score (negative = inhibition of binding), % at 10 µM; 300,000 tested, 0.38% active;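 active = inhibition past about -25% in most replicates, and total fluorescence under double the plate's negative control median, limit read from the data; inconclusive = replicates evenly split on the limit, or fluorescence at least double controls; inactive = too little inhibition in most replicates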;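 also: 0% = DMSO and -100% = 5 µM competing unlabeled TCR2 RNA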
E coli Lon inh: inhibitors of E. coli Lon protease, primary screen, biochemical, fluorescence polarization; P0A9M0; purified E. coli Lon protease; inhibition, % at 7.94 µM; 360,000 tested, 0.42% active; AID 602123, 2011; in the data active = inhibition above about 13%, passing the limit was not always enough;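 also: 0% = enzyme with probe and DMSO and 100% = no enzyme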
GLD-1 TGE inh: GLD-1/TGE RNA complex disruptors, primary screen, biochemical, fluorescence polarization; purified GLD-1 + fluorescein TGE RNA; AID 2280, 2010; Female germline-specific tumor suppressor gld-1 (Caenorhabditis elegans), Q17339; 320,000 tested, 0.44% active; inhibition, % at 5.96 µM;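 active = percent inhibition above a per-plate cutoff, the plate mean of test compounds plus 3 SD, cut at about 30% in these data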;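 also: 0% = DMSO wells with GLD-1 and probe and 100% = wells lacking GLD-1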
* marks the source's active call; other numbers are inactive results; i = inactive; ? = inconclusive; · = not tested or not shown. Sampled rows, rich in hits. Any-hit rate of the full collection: about 1.2%.

SMILES	C-LANA FP	Keap1-Nrf2 PPI	Bcl-xL primary	MEX-5 binding	E coli Lon inh	GLD-1 TGE inh
COc1ccc(/C=N/Nc2nc(=O)[nH]nc2C)cc1[N+](=O)[O-]	1.3	-1.7	2.5	-0.8	0.6	1.4
COc1ccccc1CN(Cc1cc2cc3c(cc2[nH]c1=O)OCCO3)Cc1nnnn1Cc1ccco1	1.2	-11.0	32.3*	3.6	2.9	14.1
Oc1ccc(C[C@H]2CNC(=S)N2CC2CCCN2C[C@H](Cc2ccccc2)N2C[C@H](Cc3ccc(O)cc3)N(CC3CCCCC3)C2=S)cc1 (stereo not given in full)	·	·	·	·	-1.1	·
Cc1cccc(NC(=O)CCS(=O)(=O)c2ccc3c(c2)NC(=O)CS3)n1	4.4	-8.1	30.9*	0.5	10.6	23.1
O=C(O)c1cccc2c1C(=O)c1ccccc1C2=O	-1.4	-3.8	5.5	1.1	-10.8	5.9
Cc1nc2ccccc2n1-c1ccccc1	-0.3	-6.2	1.0	-0.3	4.0	5.8
O=S(=O)(c1ccccc1)N1N=C(c2ccccc2)CC1c1ccccc1F (stereo not given)	-0.6	-1.7	4.8	-1.4	4.7	-6.7
Cc1ccc(C(=O)NCc2ccc(F)cc2)s1	1.0	6.2	-1.4	0.7	3.6	-0.7
Cc1cccn2c(=O)c3cc(S(=O)(=O)c4ccccc4)c(=N)n(CC4CCCO4)c3nc12 (stereo not given)	·	·	4.7	-38.5*	·	-2.5
Cc1ccc(-c2[nH]c(=O)n3ccncc23)s1	3.3	-7.7	58.5*	-7.7	2.4	27.9
O=C1C=CC2=C3c4cc(O)c(O)cc4CC3(O)COC2=C1O (stereo not given)	107.1*	-7.6	·	·	11.6	·
CC(=O)c1cccc(-c2cnc3c(NC=O)cc(-c4ccc(F)cc4)cn23)c1	·	·	·	·	-16.3	·
Cc1ccc(CCN2CC(C(=O)NC3CCC(C)CC3)CC2=O)cc1 (stereo not given)	·	·	·	·	-6.2	·
O=C1NC(=O)/C(=C\c2ccc(Cl)cc2Cl)N1	3.6	1.1	·	·	0.7	·
CCC(C)CNC(=O)c1cccc(OC2CCN(CC(C)(C)C)CC2)c1 (stereo not given)	3.4	1.1	6.1	-4.9	0.1	-4.5
COC(=O)[C@H](CC(C)C)N1Cc2cc(OC)cc(OC)c2-c2ccccc2S1(=O)=O	1.5	1.8	·	·	-10.5	·
C[C@H](NC(=O)c1ncn(Cc2ccccc2)c1C(=O)N[C@@H](C)c1ccccc1)c1ccccc1	-1.5	1.5	-1.8	·	9.6	9.8
Cc1ccc([N+](=O)[O-])cc1S(=O)(=O)Nc1ccc(O)c(Sc2ncn[nH]2)c1	-0.6	-3.9	11.6	-40.1*	-6.3	-2.4
CCCCSCCCNC(=O)CS(=O)Cc1nc(-c2cccc(C)c2)oc1C (stereo not given)	-0.4	-3.0	45.3*	-0.3	0.3	4.3
O=C1CCC(c2ccc3ccccc3c2)O1 (stereo not given)	0.5	3.3	·	·	-7.5	·
CCOc1ncccc1C(=O)OCC(=O)N(CC(C)C)C1CCS(=O)(=O)C1 (stereo not given)	-0.2	-3.1	90.7*	0.9	0.8	0.4
COc1ccc(CC2=CC(=O)c3ccccc3C2=O)cc1	-0.8	-0.2	24.3	-1.7	10.6	12.0
COCCn1c(=N)c(C(=O)NCc2ccco2)cc2c(=O)n3cc(C)ccc3nc21	0.5	-1.1	72.0*	-12.4	-3.7	56.0*
Cc1oc2c(CN3CCC(C)CC3)c(O)ccc2c(=O)c1-c1ccccc1	0.1	-1.1	34.0*	-0.7	-4.3	13.5
COc1cc2c(cc1OC)CN(CC(=O)Nc1cccc([N+](=O)[O-])c1)CC2	0.6	1.3	8.0	-1.6	2.3	-2.5
N#Cc1cc2c(=O)n3ccccc3nc2n(-c2ccccc2Cl)c1=O	12.4	?	16.6	-26.7*	-3.3	4.8
O=C(Nc1ccc(S(=O)(=O)Nc2nccs2)cc1)c1cccc(N2C(=O)c3ccccc3C2=O)c1	7.6	-4.1	3.7	-3.2	1.5	-2.8
COC(=O)[C@H](Cc1ccccc1)NC(=O)Cn1cnc2c(NCc3ccccc3)ncnc21	0.1	-2.3	·	·	-9.3	·
COc1cc(/C=N/Nc2nc(=O)[nH]nc2C)cc([N+](=O)[O-])c1O	1.8	-0.3	14.9	-78.7*	6.5	5.3
COc1cc(-c2cc3nc(NCc4ccco4)ccn3n2)cc(OC)c1OC	·	·	·	·	-8.3	·
